Measured values from paper PMC5540273 (PLoS ONE, 2017).
Values joined by “and” are separate entries in the source; they are usually repeats but may differ in a detail not shown here. Identical values can stand only once. Like-named read-outs stand apart in the source and are kept apart here.

Key:
FGFR4 = settings: concentration: 1 μM, replicates: in singlicate; n = 1
FGR = settings: concentration: 1 μM, replicates: in singlicate, n = 1
FLT1 = settings: concentration: 1 μM, replicates: in singlicate, n = 1
FLT3-autoinhibited = settings: concentration: 1 μM, replicates: in singlicate, n = 1
FLT3 = settings: concentration: 1 μM, replicates: in singlicate, n = 1
FLT4 = settings: concentration: 1 μM, replicates: in singlicate; n = 1
FRK = settings: concentration: 1 μM, replicates: in singlicate, n = 1
FYN = settings: concentration: 1 μM, replicates: in singlicate, n = 1
GAK = settings: concentration: 1 μM, replicates: in singlicate, n = 1
GCN2(Kin.Dom.2,S808G) = test system: T1, GCN2(Kin.Dom.2,S808G); settings: concentration: 1 μM, replicates: in singlicate, n = 1
T1 construct: gene EIF2AK4
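Further: KINOMEscan kinase panel screen.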

Compound	%Inh (FGFR4)	%Inh (FGR)	%Inh (FLT1)	%Inh (FLT3-autoinhibited)	%Inh (FLT3)	%Inh (FLT4)	%Inh (FRK)	%Inh (FYN)	%Inh (GAK)	%Inh (GCN2(Kin.Dom.2,S808G))	%Inh (FGR; 1 µM)	%Inh (FLT1; 1 µM)	%Inh (FLT3-autoinhibited; 1 µM)	%Inh (FLT3; 1 µM)	%Inh (FRK; 1 µM)	%Inh (FYN; 1 µM)	%Inh (GAK; 1 µM)	%Inh (GCN2(Kin.Dom.2,S808G); 1 µM)
c1ccc(-c2ccc3c(-c4ccnc(Nc5ccc6c(c5)OCCO6)n4)cnn3n2)cc1 [GW818941]	10%	23%	31%	18%	36%	36%	9%	32%	28%	11%								
Cc1cc(N2CCC(NS(=O)(=O)c3ccc(F)cc3)CC2)nc(Nc2cccc(C#N)c2)n1.O=C(O)C(F)(F)F [GSK1653537]	0%	26%	35%	0%	4%	0%	8%	19%	0%	6%								
Nc1n[nH]c2nnc(-c3ccccc3)cc12 [SB-517389]	14%	29%	12%	1%	0%	0%	6%	28%	10%	10%								
COC(=O)c1cccc(NC(=O)NCCNc2ccnc(Nc3ccc(F)cc3)n2)c1 [GSK1379883]	0%	9%	28%	0%	0%	17%	1%	0%	0%	6%								
COc1ccc(-c2nc3n(c2-c2ccncc2)CCC3)cc1 [SKF-104493]	8%					0%					19% and 8%	6% and 11%	22% and 0%	9% and 0%	5% and 0%	0% and 28%	13% and 41%	27% and 0%
